Measured values reported in PubChem BioAssay (NCI).
Compounds without any hit were thinned out: in the full panel of roughly 79,000, 15% have a hit. No stated cut-off is given here; in the data, active means growth inhibition above about 70%; inactive means the rest.

Tests used:
[1] = NCI Yeast Anticancer Drug Screen. Data for the rad50 strain (AID 155);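 further: 0% = growth of vehicle-only cultures of the same strain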; conditions: S. cerevisiae rad50 strain growth inhibition; at 50.0 µM; hits give high values
Summary of the method: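 Readout: growth inhibition relative to vehicle-treated cultures. Compound exposure was carried out in a genetically defined yeast strain deficient in DNA damage repair.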

[2] = NCI Yeast Anticancer Drug Screen. Data for the mec2-1 strain (AID 157); conditions: S. cerevisiae mec2-1 strain, at 50.0 µM, hits give high values
Summary of the method: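 Growth inhibition is read against vehicle-treated controls after compound exposure of the mec2-1 yeast strain, which is defective in DNA damage repair or cell cycle control.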

[3] = NCI Yeast Anticancer Drug Screen. Data for the sgs1 mgt1 strain (AID 161);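 further: 0% = growth of cultures given vehicle only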; conditions: S. cerevisiae sgs1 mgt1 strain, at 50.0 µM, hits give high values
Summary of the method: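 Growth of a repair-deficient yeast mutant was monitored after compound treatment and expressed as inhibition relative to vehicle-treated cultures.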

[4] = NCI Yeast Anticancer Drug Screen. Data for the cln2 rad14 strain (AID 165);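 further: 0% = growth equal to vehicle treated cultures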; conditions: S. cerevisiae cln2 rad14 strain, at 50.0 µM, hits give high values
Summary of the method: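 Growth inhibition, relative to vehicle-treated controls, is the read-out. The test organism is a yeast strain with defined genetic alterations, cln2 rad14.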

[5] = NCI Yeast Anticancer Drug Screen. Data for the bub3 strain (AID 167); conditions: S. cerevisiae bub3 mutant strain, at 50.0 µM, hits give high values
Summary of the method: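 Readout: yeast growth inhibition, expressed relative to vehicle-only wells. The test organism is a mutant strain from a panel with lesions in DNA repair or checkpoint genes.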

[6] = NCI Yeast Anticancer Drug Screen. Data for the mlh1 rad18 strain (AID 175); conditions: S. cerevisiae mlh1 rad18 strain growth inhibition; at 50.0 µM; hits give high values
Summary of the method: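 Cells of a genetically altered yeast strain, deficient in DNA damage repair, were treated with compound. Their growth was then compared with that of vehicle-treated cultures to give inhibition.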

Measured: growth inhibition

O=C([O-])C(=O)[N-]CCC[N-]C(=O)C(=O)[N-]CCC[N-]C(=O)C(=O)[O-].[Cu+2].[Cu+2].[Na+]
inactive: [1] -8.45% | [2] -13.6% | [3] 4.35% | [4] -21.8% | [5] -7.7% | [6] 8.9%

O=[N+]([O-])c1ccc(-c2csc3nc(-c4ccccc4)nn23)cc1
inactive: [1] -0.5% | [2] -31.2% | [3] -29.9% | [4] 10.4% | [5] -28.2% | [6] -23.2%

CC(=O)NC1C(OC(C)C(=O)NC(C)C(=O)NC(CCC(=O)NCCCCCNc2ccc([N+](=O)[O-])c3[nH]c4ccccc4c(=O)c23)C(N)=O)C(O)C(CO)OC1(C)OCc1ccccc1 (stereo not given)
inactive: [1] 13% | [2] 13.1% | [3] 27.2% | [4] 23.9% | [5] 19.9% | [6] 32.9%

NC(N)=NCCCc1ccccc1
inactive: [1] 7.05% | [2] 7.25% | [3] 0.8% | [4] 1.85% | [5] 4% | [6] -3.55%

CC(=O)NCC1(c2ccccc2)CCN(Cc2ccccc2)CC1
inactive: [1] -6.8% | [2] -17.3% | [3] -11.7% | [4] 5.7% | [5] -17% | [6] -14.2%

CCSC1=C(C)N(C=NC(C)(C)C)CC1
inactive: [1] -3.7% | [2] -23.5% | [3] -38% | [4] 7.4% | [5] -28.8% | [6] -14%

CNC(=O)c1ccccc1Sc1ccccc1
inactive: [1] -4.25% | [2] -15.8% | [3] -16.3% | [4] -34.8% | [5] 0.2% | [6] 3.15%

CCCCOCCOC(=O)C(C)O (stereo not given)
inactive: [1] 18.9% | [2] 13.7% | [3] 11.9% | [4] 6.6% | [5] -1% | [6] 6.4%

CCCCSc1nc2c(=O)[nH][nH]c(=O)c2n1Cc1ccccc1
inactive: [1] 11.9% | [2] 3.45% | [3] 23.2% | [4] 14.7% | [5] -0.8% | [6] 1.5%

CCOC(=O)NC(=O)CC#N
inactive: [1] -5.5% | [2] -29.8% | [3] 13.4% | [4] 5.05% | [5] -4.2% | [6] 10.7%

CS(=O)(=O)OCCOc1ccccc1
inactive: [1] 1.15% | [2] -0.45% | [3] 0.95% | [4] -32% | [5] 9.15% | [6] 8.05%

C=C(C)[C@@]1(OC(=O)c2cc([N+](=O)[O-])cc([N+](=O)[O-])c2)C[C@@H]2CCCC[C@@H]21
inactive: [1] -43.5% | [2] -26.1% | [3] -15.8% | [4] 5.8% | [5] -7.9% | [6] 2.1%

CO[C@@H]1C[C@H]2[C@@H]3CC[C@H]([C@H](C)COC(C)=O)[C@@]3(C)CC[C@@H]2[C@@]2(C)CC[C@H]3C[C@]312
inactive: [1] -4.65% | [2] 5.8% | [3] 1.55% | [4] -9.65% | [5] -1.6% | [6] 5.4%

Cc1cccc(Cl)c1NC1=NCCN1C(=O)CC(=O)c1ccccc1
inactive: [1] 54.1% | [2] -9.2% | [3] 1.1% | [4] 12.8% | [5] 2.05% | [6] 32.7%

N#Cc1nc(-c2ccccc2)c(-c2ccccc2)nc1C#N
inactive: [1] 3.15% | [2] 9.8% | [3] 0.6% | [4] -7.05% | [5] 13.9% | [6] -0.6%

CC(C)(O)C1CCC/C1=N/NC(N)=O (stereo not given)
inactive: [1] -7.5% | [2] 5% | [3] 5.2% | [4] 3.55% | [5] -10.3% | [6] -11.3%

O=c1[nH]cc(COCCO)c(=O)[nH]1
inactive: [1] -20.1% | [2] -2.8% | [3] -19.4% | [4] 7.4% | [5] -18% | [6] 7.2%

Cc1ccc(N=Cc2ccc(C(N)=S)cc2)cc1
inactive: [1] 7.05% | [2] 21.3% | [3] 1.45% | [4] -17.4% | [5] 18.8% | [6] 24%

CCN(CC)Cc1cc(N=Nc2ccc(-c3ccc(N)c(OC)c3)cc2OC)c2ccccc2c1O
inactive: [1] 18.7% | [2] 4.35% | [3] 18.6% | [4] 19.8% | [5] -4.8% | [6] 27.4%

O=C1CCC2(O1)c1ccc(O)cc1Oc1cc(O)ccc12
inactive: [1] 1.05% | [2] -24.1% | [3] -17.4% | [4] -3.9% | [5] 7.6% | [6] -7.3%

CC(=O)Nc1ccccc1-c1nc2cccnc2[nH]c1=O
inactive: [1] -9.6% | [2] 6.15% | [3] 2.65% | [4] -5.35% | [5] -1.85% | [6] -11.9%

CCCCOC(=O)NC(=O)c1cn(CCCOC(=O)CCCCCCCCC(=O)OCCCn2cc(C(=O)NC(=O)OCCCC)c(=O)n(C)c2=O)c(=O)n(C)c1=O
inactive: [1] -3.9% | [2] -10.9% | [3] -10.7% | [4] 12.2% | [5] 14.3% | [6] -5.55%

O=C(Cl)c1cc2ccccc2c2c(=O)c3ccc4cc5ccccc5cc4c3[nH]c12
inactive: [1] -51.6% | [2] -3.2% | [3] -10.4% | [4] -53.8% | [5] -13.2% | [6] -11.6%

O=C(c1c(F)c(F)c(F)c(F)c1F)n1c(=O)[nH]c2ccccc21
inactive: [1] -18.2% | [2] 13.2% | [3] -10.2% | [4] -12.1% | [5] 23.3% | [6] -27.4%

O=C1CNC(=O)N1
inactive: [1] -38.1% | [2] 23.8% | [3] 2% | [4] -11.7% | [5] 3.85% | [6] -38.2%

CCC12CCCN(Cc3ccccc3)C1c1c([nH]c3ccccc13)C(C(=O)OC)C2 (stereo not given)
inactive: [1] 11.8% | [2] -2.25% | [3] 17.6% | [4] 13.7% | [5] -0.25% | [6] 2.3%

Cc1ccc(-n2c(O)c(N=Nc3ccccc3)c(=O)n(-c3ccccc3)c2=S)cc1
inactive: [1] 20.1% | [2] -15.7% | [3] 51.4% | [4] -30.7% | [5] -9.2% | [6] -9.85%

CCOC(=O)C1=C(C)NC(C)=C(C(=O)OCC)C1C
inactive: [1] -29.1% | [2] -35.9% | [3] 4.5% | [4] -10.5% | [5] -22.1% | [6] -6.8%

CCNC(=S)N/N=C/c1cc(OC)ccc1O
inactive: [1] -11.7% | [2] 23.4% | [3] 0.2% | [4] 11% | [5] 23.1% | [6] -13.9%

CCc1ccc([OH2+])c(C(=O)[O-])c1.CCc1ccc([OH2+])c(C(=O)[O-])c1.CCc1ccc([OH2+])c(C(=O)[O-])c1.CCc1ccc([OH2+])c(C(=O)[O-])c1.[Cu+2].[Cu+2]
inactive: [1] 18.9% | [2] 2.5% | [3] 21.6% | [4] 29.3% | [5] 8.75% | [6] 20.9%

Nc1nc(Nc2ccccc2)nc(SCc2ccccc2)n1
inactive: [1] 9.7% | [2] 5.45% | [3] -5.5% | [4] -33.5% | [5] 0.15% | [6] 13.7%

O=C(CNc1ccccc1[N+](=O)[O-])Nn1cnc2ccc(S(=O)(=O)Nc3ccccc3[N+](=O)[O-])cc2c1=O
inactive: [1] 25.8% | [2] -1.25% | [3] 39.8% | [4] 15.1% | [5] 21.2% | [6] 28.5%

CCc1cc(C)cc(C(C)(C)C)c1
inactive: [1] 12.4% | [2] -17.8% | [3] 25.1% | [4] 7.15% | [5] -8.35% | [6] 22%

CC(CCC(=O)O)[C@H]1CCC2[C@@H]3C(=O)C[C@@H]4CC(O)CC[C@]4(C)C3CC[C@@]21C (stereo not given in full)
inactive: [1] 38.8% | [2] 18.1% | [3] 41.5% | [4] 35.8% | [5] 19.9% | [6] 23.1%

CC1(C)C(OS(C)(=O)=O)C(C)(C)C1OS(C)(=O)=O (stereo not given)
inactive: [1] 3.75% | [2] -20.6% | [3] 13.7% | [4] 9.45% | [5] 8.4% | [6] -12.9%

CC[O-].CC[O-].O=C([CH-]C(=O)c1cccnc1)c1ccccc1.O=C([CH-]C(=O)c1cccnc1)c1ccccc1.[Ti+4]
inactive: [1] -0.05% | [2] 19.8% | [3] -19.9% | [4] -16.2% | [5] -11.6% | [6] -8.4%

O=c1[nH]c(=O)n(COCc2ccccc2)c2ccc(Br)cc12
inactive: [1] -7.55% | [2] -9.5% | [3] -2.75% | [4] -20.4% | [5] -6.95% | [6] -61.5%

CCC(/C=N\NC(=O)CCCC(=O)N/N=C/C(CC)CC)CC
inactive: [1] -0.5% | [2] -8.5% | [3] -18.6% | [4] 5.65% | [5] 5.8% | [6] -0.35%

O=[N+]([O-])CC1(O)CCCCC1
inactive: [1] 25.6% | [2] 9.05% | [3] 11.2% | [4] 7.95% | [5] -0.65% | [6] 0.9%

Cn1ncc2c(=S)[nH]c(=O)[nH]c21
inactive: [1] 3.7% | [2] -0.2% | [3] -1.1% | [4] -4.95% | [5] 1.05% | [6] -0.1%
